For assay [1], the system named is Wnt5a (protein binding on small-molecule microarray). Nature of the assay: Wnt5a binders on small-molecule microarray, primary screen, biophysical, 635/667 nm fluorescence (AID 1142).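 Further: fluorescence read at 667 nm with signal to noise per printed feature.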 To be noted: 635 nm fluorescence, higher = more signal.
Assay [2] can be described thus: cell viability in Huh7 cells, primary screen, cytotoxicity control for HCV replication inhibitor project, CellTiter-Glo luminescence, basal, 48 h (AID 1143).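 Further: Huh7 hepatoma cells carrying a hepatitis C replication reporter with no stimulus; test concentration not given here.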 Particulars: Huh7 HCV replicon, higher = more signal, called active from +8 up or from −8 down. Background: ATP-based viability assays read luminescence as a measure of living cells.
A short description of assay [3]: P. aeruginosa biofilm formation inhibitors, primary screen, PAO1 strain, BacTiter-Glo luminescence, LB-PBS (AID 1144). To be noted: 12 h, higher = more signal.
Assay [4] is described as follows: CREB reporter modulators without forskolin, primary screen, cell-based, PC12, CRE-LacZ reporter, unstimulated (AID 1145). To be noted: no forskolin, luminescence, 4.5 h, higher = more signal, called active from +8 up or from −8 down.
Assay [5] in a line: CREB reporter modulators under forskolin, primary screen, cell-based, PC12, CRE-LacZ reporter, forskolin-stimulated (AID 1146).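 Further: PC12 cells with 6xCRE LacZ reporter stimulated by forskolin 10 µM; beta-galactosidase reporter signal reflecting CREB driven transcription.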 Particulars: luminescence, 4.5 h, higher = more signal, called active from +8 up or from −8 down.
The target in assay [6] is Streptavidin (Streptomyces avidinii) (UniProt P22629). Nature of the assay: streptavidin binders on small-molecule microarray, primary screen, artefact control for SMM compound annotation, biophysical, 635/667 nm fluorescence (AID 1147).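 Further: signal reflects streptavidin binding to arrayed compounds as a control protein.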 Particulars: streptavidin binding, higher = more signal.
The nature of assay [7]: small-molecule binders of probe aInhba, primary screen, biochemical, small-molecule microarray, 635/667 nm fluorescence (AID 1148).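 Further: score merges 667nm spot fluorescence with signal-to-noise for antibody binding to printed compounds.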 To be noted: higher = more signal.
Assay [8] has as its target Torsin-1A (Homo sapiens) (UniProt O14656). Nature of the assay: torsin A binders from cell lysate, primary screen, small-molecule microarray, wild-type, 635/667 nm (AID 1149). Particulars: COS7 hTOR1A-WT lysate, 635 nm fluorescence, higher = more signal.
Assay [9] has the same target. In words: small-molecule binders of mutant TOR1A in lysate, primary screen, cell lysate, small-molecule microarray, COS7 lysate, 635/667 nm fluorescence (AID 1150).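 Further: score pools 667 nm emission and signal to noise measuring lysate protein binding.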 To be noted: COS7 hTOR1A mutant lysate, 635 nm fluorescence, higher = more signal.
The subject of assay [10] is Sonic hedgehog protein (Shh). Nature of the assay: small-molecule binders of Shh protein, primary screen, biochemical, small-molecule microarray, 635/667 nm fluorescence (AID 1151).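 Further: Shh protein binding to compounds spotted on small-molecule microarray slides; score combines spot fluorescence intensity with signal-to-noise across triplicate slides.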 Particulars: small-molecule microarray binding, 635 nm fluorescence; higher = more signal.
Assay [11] is described as follows: E. coli DRC41 culture turbidity changes, primary screen, E. coli filamentation inducer project, strain DRC41, OD650, 48 h (AID 1152).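 Further: E. coli MC1000 strain DRC41 lacking acrAB efflux pump and sulA.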 Particulars: E. coli DRC41 (acrAB sulA), higher = more signal, called active from +8 up or from −8 down.
The nature of assay [12]: small-molecule binders of probe aLefty1, primary screen, biochemical, small-molecule microarray, 635/667 nm fluorescence (AID 1153).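 Further: score merges spot fluorescence with signal-to-noise ratio from the scanned slide images.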 Particulars: higher = more signal.
A short description of assay [13]: PSAC antagonists in infected red cells, primary screen, cell-based, P. falciparum Indochina, OD700, 1 h (AID 1154). To be noted: P. falciparum Indochina infected RBC osmotic lysis, higher = more signal, called active from +8 up or from −8 down.
Assay [14] in a line: PSAC antagonists in infected red cells, primary screen, cell-based, P. falciparum Indochina, OD700, 2 h (AID 1155).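 Further: lysis reports solute entry through the parasite surface anion channel PSAC; channel blockers reduce lysis of infected cells.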 To be noted: P. falciparum Indochina infected erythrocytes, osmotic lysis OD700; higher = more signal, called active from +8 up or from −8 down.
Assay [15] is described as follows: osmotic lysis modulators in infected erythrocytes, primary screen, PSAC antagonist project, cell-based, P. falciparum Indochina, OD700, 3 h (AID 1156). Particulars: higher = more signal, called active from +8 up or from −8 down.
The nature of assay [16]: PSAC antagonists in infected red cells, primary screen, cell-based, P. falciparum Indochina, OD700, 18 h (AID 1157). Particulars: P. falciparum Indochina infected erythrocytes, osmotic lysis OD700, 18 h; higher = more signal, called active from +8 up or from −8 down.
Assay [17] in a line: modulators of S6 phosphorylation in cells, primary screen, cell-based, A549, cytoblot, luminescence, serum-stimulated (AID 1158).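 Further: serum-stimulated A549 lung adenocarcinoma cells; signal is phosphorylated S6 detected by cytoblot immunostaining with HRP secondary.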 To be noted: A549 phospho-S6 cytoblot, 5 h, higher = more signal.
Assay [18] addresses NADPH oxidase 2 (Homo sapiens) (UniProt P04839). In words: NOX2-dependent H2O2 signal modulators, primary screen, NOX inhibitor project, cell-based, HEK293-NOX2, PMA-stimulated, Amplex Red fluorescence (AID 1159). Further: test concentration not given here. Particulars: 45 min, higher = more signal, called active from +8 up or from −8 down.
The target in assay [19] is NADPH oxidase 4 (Homo sapiens) (UniProt Q9NPH5). Nature of the assay: NOX4-dependent H2O2 signal modulators, primary screen, NOX inhibitor project, cell-based, HEK293-NOX4, tetracycline-induced, Amplex Red fluorescence (AID 1160). To be noted: 45 min, higher = more signal, called active from +8 up or from −8 down.
For assay [20], the target named is NADPH oxidase 5 (Homo sapiens) (UniProt Q96PH1). In words: NOX5-dependent H2O2 signal modulators, primary screen, NOX inhibitor project, cell-based, HEK293-NOX5, Amplex Red fluorescence (AID 1161). Particulars: HEK293-NOX5, ionomycin, 45 min, higher = more signal.

SMILES strings stand for the structures. Activity calls are given as the source filed them. Unless noted, how the calls were made is not given here.

Torsin-1A (Homo sapiens), sequence (O14656 whole entry, looked up): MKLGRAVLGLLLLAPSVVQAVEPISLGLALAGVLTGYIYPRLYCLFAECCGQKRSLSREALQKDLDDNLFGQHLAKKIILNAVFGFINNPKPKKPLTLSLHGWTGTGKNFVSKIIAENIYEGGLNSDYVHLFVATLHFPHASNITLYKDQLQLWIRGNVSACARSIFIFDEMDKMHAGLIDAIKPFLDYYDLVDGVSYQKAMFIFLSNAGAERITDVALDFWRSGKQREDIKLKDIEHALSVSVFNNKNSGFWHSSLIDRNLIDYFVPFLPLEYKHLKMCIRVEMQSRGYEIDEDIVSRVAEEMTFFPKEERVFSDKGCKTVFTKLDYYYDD
NADPH oxidase 2 (Homo sapiens), sequence (P04839 whole entry, looked up): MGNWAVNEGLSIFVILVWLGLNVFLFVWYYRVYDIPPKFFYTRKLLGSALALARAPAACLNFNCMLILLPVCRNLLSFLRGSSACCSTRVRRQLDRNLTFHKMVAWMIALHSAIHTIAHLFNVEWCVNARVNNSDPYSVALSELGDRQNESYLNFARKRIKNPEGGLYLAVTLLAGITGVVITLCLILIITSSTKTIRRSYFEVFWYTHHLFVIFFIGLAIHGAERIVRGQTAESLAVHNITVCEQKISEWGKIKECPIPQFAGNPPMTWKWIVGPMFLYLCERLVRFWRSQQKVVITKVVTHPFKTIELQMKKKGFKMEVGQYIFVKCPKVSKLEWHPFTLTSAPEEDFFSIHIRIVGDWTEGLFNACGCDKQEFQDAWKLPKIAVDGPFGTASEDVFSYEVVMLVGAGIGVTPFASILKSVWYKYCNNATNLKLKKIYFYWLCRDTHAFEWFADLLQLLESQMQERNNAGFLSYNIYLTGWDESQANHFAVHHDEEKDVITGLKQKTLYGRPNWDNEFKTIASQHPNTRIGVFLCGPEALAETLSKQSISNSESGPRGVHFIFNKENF
NADPH oxidase 4 (Homo sapiens), sequence (Q9NPH5 whole entry, looked up): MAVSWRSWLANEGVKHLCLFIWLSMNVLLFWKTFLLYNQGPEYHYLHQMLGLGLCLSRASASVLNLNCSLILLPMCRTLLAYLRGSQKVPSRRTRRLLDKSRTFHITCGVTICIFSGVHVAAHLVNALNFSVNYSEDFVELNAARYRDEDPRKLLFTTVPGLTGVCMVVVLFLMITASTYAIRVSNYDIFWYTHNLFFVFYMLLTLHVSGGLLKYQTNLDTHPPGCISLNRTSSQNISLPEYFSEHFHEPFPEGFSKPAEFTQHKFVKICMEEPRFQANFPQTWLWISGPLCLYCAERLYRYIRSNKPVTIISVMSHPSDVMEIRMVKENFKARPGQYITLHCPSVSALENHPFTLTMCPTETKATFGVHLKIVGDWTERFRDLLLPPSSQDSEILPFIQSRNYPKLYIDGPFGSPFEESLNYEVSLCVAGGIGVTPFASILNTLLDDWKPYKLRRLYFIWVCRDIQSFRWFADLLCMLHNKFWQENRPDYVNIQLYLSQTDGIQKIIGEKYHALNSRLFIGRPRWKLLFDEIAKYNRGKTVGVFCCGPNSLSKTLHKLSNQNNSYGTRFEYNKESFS
Streptavidin (Streptomyces avidinii), sequence (P22629 whole entry, looked up): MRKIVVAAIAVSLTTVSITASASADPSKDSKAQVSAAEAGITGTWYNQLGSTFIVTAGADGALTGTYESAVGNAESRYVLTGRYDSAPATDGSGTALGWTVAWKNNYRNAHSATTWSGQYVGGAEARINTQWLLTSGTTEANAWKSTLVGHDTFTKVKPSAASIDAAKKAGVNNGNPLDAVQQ
NADPH oxidase 5 (Homo sapiens), sequence (Q96PH1 whole entry, looked up): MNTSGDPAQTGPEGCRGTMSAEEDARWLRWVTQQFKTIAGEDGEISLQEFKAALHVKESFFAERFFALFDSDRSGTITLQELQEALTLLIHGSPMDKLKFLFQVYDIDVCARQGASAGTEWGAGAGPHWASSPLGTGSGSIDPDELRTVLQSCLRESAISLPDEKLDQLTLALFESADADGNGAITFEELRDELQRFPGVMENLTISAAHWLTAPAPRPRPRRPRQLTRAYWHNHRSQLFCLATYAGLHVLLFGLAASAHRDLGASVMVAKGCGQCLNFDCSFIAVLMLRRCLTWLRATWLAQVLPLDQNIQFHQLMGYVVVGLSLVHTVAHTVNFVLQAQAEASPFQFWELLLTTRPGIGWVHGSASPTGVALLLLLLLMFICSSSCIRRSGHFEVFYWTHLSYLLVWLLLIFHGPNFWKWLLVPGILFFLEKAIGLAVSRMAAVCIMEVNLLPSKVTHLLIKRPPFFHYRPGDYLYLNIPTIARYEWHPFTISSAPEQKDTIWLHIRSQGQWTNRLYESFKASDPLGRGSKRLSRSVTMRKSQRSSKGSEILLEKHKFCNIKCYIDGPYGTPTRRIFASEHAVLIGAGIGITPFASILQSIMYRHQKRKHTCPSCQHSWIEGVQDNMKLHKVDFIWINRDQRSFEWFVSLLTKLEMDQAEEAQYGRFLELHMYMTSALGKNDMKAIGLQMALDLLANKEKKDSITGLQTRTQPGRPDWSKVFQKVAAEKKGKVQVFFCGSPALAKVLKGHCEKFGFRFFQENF

Turning to `CCOC(=O)C[C@H]1[C@H](OC(=O)c2ccc(C(=O)c3ccccc3)cc2)[C@@H](NC(=O)C2CCCCC2)c2cc(OCCCO)ccc2N1C(=O)c1ccc2ccccc2n1`, the composite z-score in [1] was 0.233; in assay [6], 0.731; in assay [7], -0.0933; in the assay with Torsin-1A (Homo sapiens) [8] it was 0.772; in the assay with Torsin-1A (Homo sapiens) [9], 0.298; in assay [10], 0.93. Moreover, the composite z-score in [12] is 0.596. Further, the z-score is 0.233 (inactive) in [2]; -1.09 (inactive) in assay [3]; -0.215 (inactive) in assay [4]; -0.825 (inactive) in [5]; 1.94 (inactive) in [11]; 3.11 (inactive) in assay [13]. The z-score in assay [14] is 0.347 (inactive); in assay [15], -0.238 (inactive); in assay [16] it was 0.0872 (inactive); in [17], 0.0955; in assay [18], -1.62 (inactive); in assay [19], 0.402 (inactive). Moreover, the z-score in assay [20] is 0.124.
For `COCCOC(=O)N1C(=O)[C@@]2(c3cc(C#CCCO)ccc31)[C@H](c1ccc(OCCO)cc1)N1[C@H](c3ccccc3)[C@H](c3ccccc3)OC(=O)[C@H]1[C@@H]2C(=O)Nc1nc2ccccc2s1`, the composite z-score in [1] was determined as 0.508; in assay [6], 1.13; in [7] it was 0.358; in the assay with Torsin-1A (Homo sapiens) [8], 0.266; with Torsin-1A (Homo sapiens) [9], 0.0474; in [10], 1.97. Further, the composite z-score in assay [12] came out at 0.181. Also, the z-score in assay [2] is -0.218 (inactive); in [3], 0.56 (inactive); in assay [4], -0.618 (inactive); in [5] it was -0.267 (inactive); in assay [11], -0.0929 (inactive); in [13], 3.74 (inactive). The z-score was 1.5 (inactive) in assay [14]; 0.258 (inactive) in assay [15]; 0.678 (inactive) in assay [16]; -0.115 in assay [17]; 1.58 (inactive) in assay [18]; 1.26 (inactive) in [19]. Further, in assay [20], the z-score stood at 1.43.
As to `CC(C)C(O)C1C=CC2C(=O)N(c3ccccc3)C(=O)C2N1Nc1ccccc1` (stereo not given), the composite z-score is 0.271 in assay [1]; 0.874 in assay [6]; 0.0756 in [7]; 0.64 with Torsin-1A (Homo sapiens) [8]; 0.923 in the assay with Torsin-1A (Homo sapiens) [9]; 1.04 in assay [10]. The composite z-score in assay [12] was -0.0163. For the same compound, the z-score in [2] was -3.03 (inactive); in assay [3], -1.35 (inactive); in assay [4], 0.819 (inactive); in assay [5] it was 0.418 (inactive); in assay [11], -0.471 (inactive); in assay [13] it was 1.2 (inactive). Moreover, the z-score in assay [14] is -0.4 (inactive); in assay [15], 1.33 (inactive); in assay [16], -0.741 (inactive); in assay [17] it was 0.325; in assay [18] it was -3.32 (inactive); in [19] it was -4.05 (inactive). In [20], this compound returned a z-score of -6.43.
For `CCOC(=O)[C@@H]1CCCCN1C(=O)C(=O)OC`, the composite z-score in [1] was 0.214; in assay [6], -0.0957; in [7], 0.0118; with Torsin-1A (Homo sapiens) [8] it was 0.188; with Torsin-1A (Homo sapiens) [9], -0.144; in assay [10] it was 0.901. In assay [12], this compound displayed a composite z-score of -0.0515. The z-score is 0.474 (inactive) in assay [2]; 0.594 (inactive) in [3]; 0.362 (inactive) in [4]; 1.56 (inactive) in assay [5]; -0.446 (inactive) in assay [11]; -1.11 (inactive) in [13]. In addition, the z-score in assay [14] was -0.164 (inactive); in assay [15], -0.306 (inactive); in [16] it was -0.262 (inactive); in assay [17], -0.523; in [18] it was 0.296 (inactive); in [19], -0.28 (inactive). In assay [20], this compound returned a z-score of 0.153.
On to `C=CCNC(=O)[C@@H]1[C@H]2C(=O)O[C@H](c3ccccc3)[C@H](c3ccccc3)N2[C@H](c2ccc(O)cc2)[C@@]12C(=O)N(C(=O)OCCOC)c1ccc(C#CC3=CCCCC3)cc12`, for which the composite z-score was determined as 0.432 in assay [1]; 0.268 in [6]; 0.0705 in assay [7]; 0.87 with Torsin-1A (Homo sapiens) [8]; 0.686 with Torsin-1A (Homo sapiens) [9]; 1.86 in assay [10]. In assay [12], the composite z-score worked out at 0.319. Further, the z-score in assay [2] was -2.12 (inactive); in [3], 0.411 (inactive); in assay [4] it was 0.346 (inactive); in [5], -0.0705 (inactive); in assay [11], -1.1 (inactive); in [13], 1.78 (inactive). The z-score is 0.836 (inactive) in assay [14]; -0.942 (inactive) in [15]; 0.313 (inactive) in [16]; 0.0229 in [17]; 1.61 (inactive) in assay [18]; 0.339 (inactive) in assay [19]. For the same compound, the z-score in assay [20] amounted to 0.344.
